ATXN viability = Viability Counterscreen for Primary qHTS for Inhibitors of ATXN expression; 400,000 tested, 0.49% active; Potency, µM (doses to about 56.7 µM), hits mostly cytotoxic; S2 cells (HEK-293 line with an ATXN2-luciferase reporter) viability, CellTiter-Fluor protease fluorescence, 24 h; note: nearly all actives have a fitted effect of over 40% in size
HepG2 tox-1 = qHTS for Inhibitors of TGF-b: Cytotox Counterscreen | HepG2 CAGA-GFP viability, ATP luminescence, 18 h | Potency, µM (titrated, usually from 46.1 µM), for the others: top-dose activity change, negative = cytotoxicity, usual class: cytotoxic | 410,000 tested, 0.76% active | AID 588856, 2011
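HepG2 CAGA-GFP cells (1000/well, DMEM with 1% FBS) received compound, then TGF-beta at 500 pg/mL final, and were incubated 18 hours at 37 degrees C. Viability was read by CellTiter-Glo luminescence. Media-only wells were set as complete cell-killing and DMSO as no toxicity.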
HT1080NT lethal = qHTS for induction of synthetic lethality in tumor cells producing 2HG: qHTS for the HT-1080-NT fibrosarcoma cell line; HT-1080-NT fibrosarcoma viability, CellTiter-Glo ATP luminescence, 48 h; Potency, µM (series often up to 46.1 µM), inactives show at the highest dose activity, negative = less viability, hits mostly cytotoxic; 360,000 tested, 1.6% active;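 note: NT is the 2HG producing partner of a matched IDH1 knockdown line; 0% = DMSO-treated cells and -100% = media-only wells without cells; nearly all actives have a fitted effect of over 55% in size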
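HT-1080-NT; 750 cells/well; 5% FBS RPMI; 48 h compound, 37 degrees C; CellTiter-Glo luminescence; curve fitting and curve-class assignment.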
TGFb SMAD3 inh = qHTS for Inhibitors of TGF-b; HepG2 CAGA-GFP TGF-b/SMAD3 reporter, GFP fluorescence, 18 h; TGF-beta stimulated, 500 pg/mL final; Potency, µM (doses to about 46.1 µM), inactives show top-dose activity, negative = inhibition, most hits filed as inhibitors; 410,000 tested, 1.2% active; AID 588855, 2011; note: % is set by controls: 0 for no effect and ±100 for the full control effect; nearly all actives have a fitted effect of over 65% in size
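First, reporter cells (HEPG2 CAGA-GFP) rested 2 h at 37 degrees C. Next, compounds were pinned in and TGF-beta added to 500 pg/mL final. After 18 h, GFP was imaged per cell and summed per well.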
ATXN2 expr inh = Primary qHTS for Inhibitors of ATXN expression; HEK-293 ATXN2-luciferase reporter, luminescence, 24 h; Potency, µM (highest dose often 57 µM), for the others: at the top dose activity change, negative = inhibition, usual class: inhibitors; 360,000 tested, 0.72% active; note: % is set by controls: 0 for no effect and ±100 for the full control effect; nearly all actives have a fitted effect of over 55% in size
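ATXN2-luciferase reporter cells (luciferase flanked by upstream and downstream ATXN2 gene portions) were treated 24 h at 37 °C with compounds at up to 57 uM. SteadyGlo luminescence gave expression; GF-AFC fluorescence gave viability.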
HT1080 IDH1KD tx = qHTS for induction of synthetic lethality in tumor cells producing 2HG: qHTS for the HT-1080-IDH1KD cell line; 360,000 tested, 2% active; Potency, µM (doses to about 46.1 µM), for inactives: at the top dose activity, negative = toxicity, most hits filed as cytotoxic; HT-1080 IDH1 knockdown viability, ATP luminescence, 48 h;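 note: 0% = DMSO wells and -100% = cell-free medium wells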
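Assay cells: HT-1080 with IDH1 knockdown, 750 per well, RPMI/5% FBS. Exposure: 48 h at 37 °C following 2 h pre-incubation. Read: CellTiter-Glo luminescence; fitted concentration-response, curve class assigned.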
TGFb CAGA inh = qHTS for Inhibitors of TGF-b: Confirmation of Cherry Picks | shares compounds with TGFb SMAD3 inh | HepG2 CAGA-GFP TGF-b reporter, GFP fluorescence, 18 h; cells stimulated with TGF-beta, 500 pg/mL | Potency, µM (top dose mostly 46.1 µM), for inactives: at the top dose activity, negative = inhibition, most hits filed as inhibitors | 1,600 tested, 63% active | AID 720534, 2013; note: % is set by controls: 0 for no effect and ±100 for the full control effect; nearly all actives have a fitted effect of over 65% in size
HepG2 tox-2 = qHTS for Inhibitors of TGF-b: Cytotox Counterscreen for Cherry Picks | 1,600 tested, 27% active | Potency, µM (series often up to 46.1 µM), inactives show at the top dose activity, negative = cytotoxicity, hits mostly inhibitors | shares compounds with TGFb SMAD3 inh | HepG2 CAGA-GFP viability, ATP luminescence, 18 h; cells stimulated with TGF-beta, 500 pg/mL | AID 720535, 2013; note: % is set by controls: 0 for no effect and ±100 for the full control effect; nearly all actives have a fitted effect of over 70% in size
CCL64 TGFb inh = qHTS for Inhibitors of TGF-b: CCL64 Cells Orthogonal Assay for Cherry Picks; CCL64 CAGA-GFP reporter, TGF-b stimulated, GFP fluorescence, 18 h; 1,600 tested, 41% active; Potency, µM (top dose mostly 46.1 µM), for inactives: at the top dose activity, negative = inhibition, actives largely listed as inhibitors; AID 720536, 2013; shares compounds with TGFb SMAD3 inh; note: nearly all actives have a fitted effect of over 65% in size
TGFb COP inh = qHTS for Inhibitors of TGF-b: Hit Validation in HepG2 Cells using COP promoter | 1,600 tested, 3% active | shares compounds with TGFb SMAD3 inh | HepG2 COP-GFP TGF-b reporter, GFP fluorescence, 18 h; cells stimulated by added recombinant TGF-beta | Potency, µM (top dose mostly 46.1 µM), for the others: top-dose activity, negative = inhibition, most hits filed as inhibitors; note: nearly all actives have a fitted effect of over 70% in size
* hit, by the source's call; i = inactive; u = inconclusive; x = not tested or not shown; [ ] = another dose, or the depositor's remark. An excerpt weighted towards active compounds, which were near 3.8% of everything screened. Calls come from the whole dose curve; as a rule, active = well fitted curve in the direction sought with a large enough effect; inconclusive = small, poorly fitted or top-dose-only effect, or another doubt; inactive = no such curve, though single readings can be large; an effect the other way counts as inactive or inconclusive. Potency is the fitted concentration of half-maximal effect.

SMILES | ATXN viability | HepG2 tox-1 | HT1080NT lethal | TGFb SMAD3 inh | ATXN2 expr inh | HT1080 IDH1KD tx | TGFb CAGA inh | HepG2 tox-2 | CCL64 TGFb inh | TGFb COP inh
CNC(=O)[C@@H]1C[C@H](Sc2nc3ccccc3[nH]2)CN1Cc1ccccc1C(F)(F)F | i | x | x | x | x | x | x | x | x | x
Cc1cc(OCCCC(=O)Nc2cccc(-n3cnnn3)c2)ccc1Cl | u | -16% | -1% | 13µM* | x | 1% | u | u | -3% | 65%
Cc1ccc(NC(=O)CNc2ccc(Cl)c(Cl)c2)cc1S(=O)(=O)N(C)C | u | -25% | u | 10µM* | u | u | 12µM* | u | u | 55%
O=C(NC(Nc1nc2ccc([N+](=O)[O-])cc2s1)(C(F)(F)F)C(F)(F)F)c1ccccc1Cl | u | -55% | 3.3µM* | 0.45µM* | u | 2.9µM* | 0.92µM* | 1µM* | 1.5µM* | 82%
O=[N+]([O-])c1ccc(O)c(C=NNc2ccc(S(=O)(=O)O)cc2)c1 | i | 18% | 3% | 18% | 8% | -2% | x | x | x | x
CCC(c1nnnn1Cc1ccco1)N(CCc1ccccc1)Cc1cc2cc(C)ccc2[nH]c1=O (configuration not stated) | x | 5% | -27% | u | u | u | x | x | x | x
CC(C)(C)[C@@H]1CCC(=O)N(CC[C@H](Sc2ccccc2)c2ccccc2)CC1 | i | -60% | -18% | u | u | -27% | x | x | x | x
Cc1ccc(CNc2nc(Cl)c(C#N)s2)cc1 | i | -4% | -22% | -3% | 26% | -17% | x | x | x | x
O=C(C[C@@H]1C/C=C\C[C@@H](Cc2ccc(F)cc2)C(=O)OC[C@@H](Cc2ccccc2)NC1=O)N[C@H](CO)Cc1ccccc1 | i | -34% | 1% | u | 4% | 5% | 3% | 7% | 4% | 0%
COC(=O)[C@@H]1[C@H]2C[C@@H]3c4[nH]c5ccccc5c4CCN3C[C@@H]2CC[C@@H]1O | x | x | x | x | 11% | x | x | x | x | x
OCC1OC(n2ccc3c(NO)ncnc32)C(O)C1O (configuration not stated) | u | 0.5µM* | 1.6µM* | 0.28µM* | u | 0.41µM* | 1.2µM* | 0.58µM* | 1.3µM* | 40%
Cc1ccc(NC(=O)c2cc(S(=O)(=O)NCCC3=CCCCC3)ccc2F)cc1F | u | -82% | u | u | u | u | x | x | x | x
CCOC1=CC2=C(C(=O)C(Cl)=CC2=O)[C@@H]2CN(S(=O)(=O)c3ccc(C)cc3)[C@@H](c3ccccc3)[C@H]12 | u | -28% | u | 11µM* | u | u | 4.1µM* | u | 5.2µM* | 17%
Cc1cc(C)nc(/N=C(\N)Nc2ccccc2-c2ccccc2)n1 | i | -34% | u | 10µM* | u | u | u | u | u | 71%
CC1(C(=O)NCC2CCCCC2)CCN1C(=O)Cc1ccc(-c2ccccc2)cc1 (configuration not stated) | i | -53% | u | u | -4% | u | -8% | -29% | u | 15%
COc1cccc(CNc2nc3cc(-c4ccsc4)sc3c(=O)n2C)c1OC | u | 3% | u | u | u | u | u | u | u | 20%
CC(=O)C1=CCC(c2ccccc2)N(S(=O)(=O)c2ccc(Cl)cc2)C1 (configuration not stated) | i | -14% | u | u | -29% | u | x | x | x | x
CC(C)C[C@@H](CN1CCC[C@@H]1CN1C(=S)NC[C@@H]1Cc1ccc(O)cc1)N1C[C@H](Cc2ccc(O)cc2)N(CC2CCCCCC2)C1=S | u | -89% | u | 4.5µM* | u | 18µM* | 18µM* | 18µM* | 8.2µM* | 49%
Cc1ccc(C(=O)Nc2nc(C)c(C(=O)Nc3ccc4c(c3)CCC4)s2)cc1 | u | -3% | 2.3µM* | 11µM* | 24% | 4.1µM* | 15µM* | u | 8.2µM* | 22%
COc1ccc(C(=O)NCc2nnnn2-c2ccc(C)c(C)c2)cc1 | x | -2% | x | -3% | x | x | x | x | x | x
N[C@@H](C(=O)N[C@@H]1C(=O)N2C(C(=O)O)=C(CSc3cn[nH]n3)CS[C@H]12)c1ccc(O)cc1 | i | x | x | x | x | x | x | x | x | x
O=C(Oc1c(Cl)cc(Cl)c2cccnc12)c1cccs1 | u | -3% | 21µM* | 3.5µM* | u | 21µM* | 21µM* | u | u | 5%
N[C@@H](CC(=O)N1CCn2c(nnc2C(F)(F)F)C1)Cc1cc(F)c(F)cc1F | x | x | x | x | -11% | x | x | x | x | x
O=C(c1ccccc1)N1CCN(c2ncnc3c2cnn3-c2ccccc2)CC1 | i | -19% | -11% | -4% | 9% | -7% | x | x | x | x
COC(=O)c1[nH]c2c(c1C)C(=O)CC(c1ccccc1)C2 (configuration not stated) | u | 1% | 0.45µM* | u | -20% | u | u | 0% | u | -12%
CC(C)(C)C(=O)N1CCN(c2ccc(NC(=O)c3ccc([N+](=O)[O-])o3)cc2)CC1 | u | -58% | 4.1µM* | 7.1µM* | 3% | 5.2µM* | 7.3µM* | 10µM* | u | 13%
COc1ccc2nc3n(c(=O)c2c1)-c1cc2ccccc2cc1C(=O)NC3Cc1ccccc1 (configuration not stated) | u | -9% | -15% | 1% | -22% | -6% | x | x | x | x
